26 compounds from PubChem BioAssay (EPA / NIEHS) can be followed below.

The nature of experiment [1]: APR_HepG2_NuclearSize_72hr: Apredica 72-hour HepG2 Assay for Nuclear Size (AID 2282925). The following applies: high-content imaging, actives raise or lower the signal. The method in brief:
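Compounds (0.39–200 uM, final DMSO 0.5%) were applied to HepG2 for 72 hr. Cells were then formaldehyde-fixed, permeabilized and labelled with Hoechst 33342. Nuclear diameter was quantified from six images per well.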

A short description of experiment [2]: ATG_CRE_CIS: Attagene CIS-FACTORIAL HepG2 Assay for human cAMP Responsive Element (CRE) binding protein 3 (AID 2282926). Conditions: HepG2 CRE cis-reporter, Attagene multiplexed mRNA; actives raise or lower the signal. The method in brief: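 Induced reporter mRNA from a CRE cis element, measured in HepG2 among many multiplexed units at 24 h. Detection used RT-PCR plus capillary electrophoresis of fluorescent fragments; DMSO served as negative control.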

Experiment [3] concerns the target CCAAT/enhancer-binding protein beta (Homo sapiens) (UniProt P17676). Put plainly: ATG_C_EBP_CIS: Attagene CIS-FACTORIAL HepG2 Assay for human CCAAT/Enhancer Binding Protein (C/EBP) beta (AID 2282927). Conditions: HepG2 Attagene cis-factorial transcription factor reporter; actives raise or lower the signal. The method, boiled down: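 Following a 24 h incubation with test chemical, transfected HepG2 cells yielded RNA whose reporter transcripts were quantified by RT-PCR and fluorescent capillary electrophoresis, with DMSO serving as baseline for bidirectional fitting.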

Experiment [4] in a line: ATG_CMV_CIS: Attagene CIS-FACTORIAL HepG2 Assay for human CMV (Internal Marker) (AID 2282928).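 Further: endpoint acts as a background internal control marker rather than a target.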 The following applies: HepG2 CMV promoter reporter, transcription factor profiling; actives raise or lower the signal. The method, boiled down: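 Readout: fluorescent reporter cDNA fragments separated by capillary electrophoresis after RT-PCR and HpaI cut. Cells: HepG2 carrying transfected cis-promoter reporter constructs, dosed 24 h. Endpoint serves as background internal-marker control, fit bidirectionally versus DMSO.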

Experiment [5] in a line: ATG_DR4_LXR_CIS: Attagene CIS-FACTORIAL HepG2 Assay for human Liver X Receptor (LXR), DR4 submotif (AID 2282929). Conditions: HepG2 Attagene DR4 cis-reporter, mRNA transcription; actives raise or lower the signal. The method in brief:
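Transiently transfected HepG2 liver cells; cis-regulated reporters; 24 h dosing. RT-PCR plus CE read-out of reporter mRNA. DMSO baseline, bidirectional curve fitting.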

For experiment [6], the target named is Aryl hydrocarbon receptor (Homo sapiens) (UniProt P35869). As to the kind of experiment: ATG_Ahr_CIS: Attagene CIS-FACTORIAL HepG2 Assay for human Aryl Hydrocarbon Receptor (Ahr) (AID 2282930). The following applies: HepG2 AhR cis-factorial reporter transcription; actives raise or lower the signal. The method, boiled down: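 Values derive from bidirectional fitting against DMSO negative control. Underlying signal: cis-element reporter mRNA in transiently transfected HepG2, harvested 24 h post-dose and measured by RT-PCR plus capillary electrophoresis.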

Experiment [7] in a line: ATG_AP_1_CIS: Attagene CIS-FACTORIAL HepG2 Assay for human Activator Protein 1 (AP-1) (AID 2282931). Conditions: HepG2 Attagene cis-factorial AP-1 reporter mRNA; actives raise or lower the signal. The method, boiled down: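 We transfected HepG2 cells transiently with a set of cis-regulated reporter transcription units, dosed them for 24 h, and quantified reporter mRNA via RT-PCR and capillary electrophoresis, scoring gain or loss of signal relative to DMSO.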

The nature of experiment [8]: ATG_BRE_CIS: Attagene CIS-FACTORIAL HepG2 Assay for human Bone Morphogenetic Protein (BMP) Response Element (BRE) (AID 2282933). The following applies: HepG2 BMP response element reporter, Attagene transcription factor profiling; actives raise or lower the signal. The method, boiled down: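 HepG2 cells transiently transfected with multiplexed cis-element reporter units were dosed with chemical for 24 h. Reporter mRNA was measured by RT-PCR with fluorescent labelling, HpaI digestion and capillary electrophoresis; bidirectional fitting relative to DMSO.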

For experiment [9], the target named is Retinoic acid receptor alpha (Homo sapiens) (UniProt P10276). As to the kind of experiment: ATG_DR5_RAR_CIS: Attagene CIS-FACTORIAL HepG2 Assay for human Retinoic Acid Receptor Alpha (RARE), DR5 submotif (AID 2282934). The following applies: HepG2 Attagene cis-factorial RARE DR5 reporter, mRNA; actives raise or lower the signal. The method in brief:
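Endpoint fitted in both directions relative to DMSO as negative control. It reflects DR5 cis-element reporter mRNA induction in transiently transfected HepG2 cells, measured 24 h after dosing through RT-PCR and fluorescent capillary electrophoresis.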

Experiment [10] can be described thus: ATG_AP_2_CIS: Attagene CIS-FACTORIAL HepG2 Assay for human Activator Protein 2 (AP-2) (AID 2282932). Conditions: HepG2 AP-2 cis-reporter, Attagene transcription factor profiling; actives raise or lower the signal. The method in brief: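 Cells (HepG2) transfected with promoter-driven reporter constructs, treated 24 h. Total RNA reverse-transcribed, reporter cDNA PCR-amplified, FAM-labelled by primer extension, digested, resolved by capillary electrophoresis. Activity fitted both directions versus DMSO.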

Calls of active or inactive are those of the source. How the source made its calls: active means hit-call score of the fitted dose curve at least 0.9, where 1 is the maximum; inactive means score below 0.9.

Aryl hydrocarbon receptor (Homo sapiens), sequence (P35869 whole entry, looked up): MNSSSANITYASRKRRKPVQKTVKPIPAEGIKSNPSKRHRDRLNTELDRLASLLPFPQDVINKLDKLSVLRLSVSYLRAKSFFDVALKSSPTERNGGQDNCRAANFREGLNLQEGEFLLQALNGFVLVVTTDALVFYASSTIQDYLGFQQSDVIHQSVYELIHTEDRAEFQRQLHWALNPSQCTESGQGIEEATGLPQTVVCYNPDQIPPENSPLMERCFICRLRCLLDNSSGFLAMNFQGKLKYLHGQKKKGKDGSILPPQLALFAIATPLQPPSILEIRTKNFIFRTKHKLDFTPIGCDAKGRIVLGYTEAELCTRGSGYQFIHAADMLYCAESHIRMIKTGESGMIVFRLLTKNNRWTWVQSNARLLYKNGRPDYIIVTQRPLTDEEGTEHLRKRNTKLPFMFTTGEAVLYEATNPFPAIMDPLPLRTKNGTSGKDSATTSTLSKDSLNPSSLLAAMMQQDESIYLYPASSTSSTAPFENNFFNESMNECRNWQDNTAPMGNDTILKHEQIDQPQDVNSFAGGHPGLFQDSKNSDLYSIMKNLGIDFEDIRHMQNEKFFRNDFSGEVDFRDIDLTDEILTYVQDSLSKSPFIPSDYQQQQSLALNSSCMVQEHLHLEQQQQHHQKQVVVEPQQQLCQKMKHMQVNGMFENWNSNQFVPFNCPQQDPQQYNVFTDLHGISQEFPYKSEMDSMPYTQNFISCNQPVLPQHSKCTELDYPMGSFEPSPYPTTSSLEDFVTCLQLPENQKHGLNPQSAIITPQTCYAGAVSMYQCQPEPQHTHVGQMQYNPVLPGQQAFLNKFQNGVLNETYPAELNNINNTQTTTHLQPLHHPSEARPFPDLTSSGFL
Retinoic acid receptor alpha (Homo sapiens), sequence (P10276 whole entry, looked up): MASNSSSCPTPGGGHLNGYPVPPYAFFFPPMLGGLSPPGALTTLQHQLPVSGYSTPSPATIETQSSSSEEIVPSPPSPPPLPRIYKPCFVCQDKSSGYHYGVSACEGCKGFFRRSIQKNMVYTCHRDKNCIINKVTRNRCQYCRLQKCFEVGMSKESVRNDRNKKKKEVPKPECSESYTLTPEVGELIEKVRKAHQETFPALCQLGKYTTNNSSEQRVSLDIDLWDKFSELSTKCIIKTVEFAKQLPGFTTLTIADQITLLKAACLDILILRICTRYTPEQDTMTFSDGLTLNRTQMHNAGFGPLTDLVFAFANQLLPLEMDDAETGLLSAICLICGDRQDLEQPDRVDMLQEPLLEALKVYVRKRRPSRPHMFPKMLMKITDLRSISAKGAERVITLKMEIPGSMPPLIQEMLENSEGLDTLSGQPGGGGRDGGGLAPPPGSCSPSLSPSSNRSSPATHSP
CCAAT/enhancer-binding protein beta (Homo sapiens), sequence (P17676 whole entry, looked up): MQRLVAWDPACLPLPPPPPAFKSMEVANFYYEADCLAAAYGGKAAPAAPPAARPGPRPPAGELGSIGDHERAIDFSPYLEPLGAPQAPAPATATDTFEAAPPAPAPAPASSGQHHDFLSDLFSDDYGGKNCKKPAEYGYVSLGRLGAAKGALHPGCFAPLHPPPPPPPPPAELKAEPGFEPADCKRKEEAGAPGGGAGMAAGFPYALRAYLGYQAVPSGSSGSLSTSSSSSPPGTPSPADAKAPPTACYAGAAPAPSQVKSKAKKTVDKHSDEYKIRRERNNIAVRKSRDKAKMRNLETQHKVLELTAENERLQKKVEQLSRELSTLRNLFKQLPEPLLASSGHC

Consider `CCNc1nc(Cl)nc(NC(C)(C)C)n1`, for which the outcome in experiment [1], in experiment [2], in experiment [3], in experiment [4], in experiment [5] and in experiment [6] was inactive. Besides, the compound was called inactive in [7], in experiment [8] and in experiment [9].
Regarding `Cc1ccc([N+](=O)[O-])cc1C`, the outcome in experiment [1], in experiment [2], in experiment [3], in experiment [4], in experiment [5] and in experiment [6] was inactive. Besides, the call in [7], in experiment [10], in experiment [8] and in [9] was inactive.
Usually AC50 stands for the concentration giving half of the maximal activity seen. On to `O=P(Oc1ccccc1)(Oc1ccccc1)Oc1ccccc1`, for which the compound was classed as inactive in experiment [1], in experiment [2], in experiment [3], in [4] and in experiment [6]. For the same compound, the half-maximal activity concentration (AC50) was 13.5 µM (active) in experiment [5], 52.6 µM (active) in [7] and 54 µM (active) in [8].
Take `Nc1cc2c3c(c1)C(c1ccccc1)=N[C@@H](NC(=O)c1cccnc1)C(=O)N3CC2`: the compound was called inactive in experiment [1], in experiment [2], in [5], in experiment [6], in [7] and in experiment [8]. Further, the AC50 in experiment [3] is 40.6 µM (active); in experiment [10], 145 µM (active).
Consider `Cc1cccc(N)c1`, for which the result in experiment [1], in experiment [2], in experiment [3], in experiment [4], in experiment [5] and in [6] was inactive. Moreover, the compound was classed as inactive in experiment [7], in experiment [10] and in experiment [8].
For `CC(Cl)(Cl)C(=O)O`, the compound was called inactive in [1], in experiment [2], in experiment [3], in experiment [4], in experiment [5] and in [6]. The call in experiment [7], in experiment [10] and in experiment [8] was inactive.
As for `CC(C)(C)OOC(C)(C)C`, the outcome in [1], in experiment [2], in experiment [3], in experiment [4], in experiment [5] and in experiment [6] was inactive. Also, the compound was classed as inactive in experiment [7], in experiment [10] and in [8].
Turning to `CCC(C)(C)c1ccc(O)cc1`, the call in [1], in experiment [2], in [3], in experiment [5], in experiment [6] and in [10] was inactive. Moreover, the call in experiment [8] was inactive. Moreover, the half-maximal activity concentration (AC50) in experiment [4] is 49 µM (active); in experiment [7], 49.5 µM (active).
On to `CCCCc1ccccc1`, for which the outcome in [1], in experiment [2], in experiment [3], in experiment [4], in [5] and in experiment [6] was inactive. The call in [7], in experiment [10] and in experiment [8] was inactive.
As for `Nc1ccc2ccccc2c1`, the outcome in experiment [1], in experiment [2], in experiment [3], in [4], in [5] and in experiment [7] was inactive. Moreover, the result in [10], in experiment [8] and in [9] was inactive. The concentration at half-maximal activity (AC50) in experiment [6] is 7.38 µM (active).
Regarding `Cc1ccc(N)cc1N`, the call in experiment [1], in experiment [2], in experiment [3], in experiment [4], in [5] and in experiment [7] was inactive. Further, the compound was called inactive in experiment [10] and in experiment [8]. Besides, the half-maximal activity concentration (AC50) in [6] was 5.24 µM (active).
For the compound `c1cc2c3c(cccc3c1)CC2`, the compound was classed as inactive in [1], in experiment [2], in experiment [3], in experiment [4], in experiment [5] and in [6]. In addition, the compound was classed as inactive in experiment [7], in [10], in experiment [8] and in experiment [9].
As for `CCCCN(CCCC)N=O`, the compound was called inactive in experiment [1], in experiment [2], in experiment [3], in [4], in experiment [5] and in experiment [6]. Further, the result in experiment [7], in experiment [10] and in [8] was inactive.
As for `CCCCCCCc1ccc(O)cc1`, the compound was classed as inactive in experiment [1], in experiment [2], in experiment [3], in experiment [5], in [6] and in [7]. The compound was called inactive in [10], in [8] and in experiment [9].
Regarding `CCOS(=O)(=O)OCC`, the compound was called inactive in experiment [1], in experiment [2], in [3], in experiment [4], in experiment [5] and in experiment [6]. Also, the outcome in [7], in experiment [10] and in experiment [8] was inactive.
For the compound `O=C(O)C(Cl)Cl`, the compound was classed as inactive in experiment [1], in experiment [2], in [3], in experiment [4], in [5] and in experiment [6]. Moreover, the compound was called inactive in [7], in experiment [10] and in experiment [8].
For `c1ccc2c(c1)Nc1ccccc1S2`, the call in experiment [1], in experiment [2], in experiment [3], in [5], in experiment [7] and in [9] was inactive. Also, the figures for the AC50 in [4] and in experiment [8] were 21.3 µM (active) and 41.7 µM (active), respectively.
As to `CCOC(=O)c1ccccc1C(=O)OCC`, the compound was called inactive in experiment [1], in [2], in experiment [3], in experiment [4], in [5] and in [7]. The result in experiment [10], in experiment [8] and in experiment [9] was inactive.
For `[N-]=[N+]=[N-]`, the call in experiment [1], in [2], in experiment [3], in experiment [4], in experiment [5] and in [7] was inactive. Besides, the outcome in [8] was inactive.
As to `CCC1(c2ccccc2)C(=O)N=C(O)NC1=O` (configuration not stated), the outcome in experiment [1], in [2], in experiment [3], in experiment [4], in experiment [5] and in experiment [6] was inactive. The call in experiment [7], in experiment [10] and in [8] was inactive.
As for `O=[N+]([O-])c1ccccc1`, the result in experiment [1], in experiment [2], in experiment [3], in experiment [4], in experiment [5] and in [6] was inactive. Moreover, the outcome in experiment [7], in [10], in experiment [8] and in [9] was inactive.
Turning to `CN(C)C(=O)Cl`, the call in experiment [1], in experiment [2], in experiment [3], in [4], in experiment [5] and in experiment [6] was inactive. The result in experiment [7], in experiment [10], in experiment [8] and in [9] was inactive.
As for `CCCN(CCC)c1c([N+](=O)[O-])cc(C(C)C)cc1[N+](=O)[O-]`, the outcome in [1], in experiment [2], in [3], in experiment [6], in [10] and in [8] was inactive. For the same compound, in experiment [9], the outcome was inactive. Also, the AC50 is 56.2 µM (active) in experiment [4], 5.57 µM (active) in experiment [5] and 130 µM (active) in experiment [7].
As for `CCN(CC)c1ccccc1`, the outcome in experiment [1], in experiment [2], in experiment [3], in experiment [5], in experiment [6] and in experiment [7] was inactive. The compound was called inactive in experiment [10] and in [8].
For the compound `CSC(C)(C)C=NO`, the outcome in experiment [1], in experiment [2], in experiment [3], in experiment [4], in experiment [5] and in [6] was inactive. The compound was called inactive in experiment [7], in [10] and in experiment [8].
With `O=C(O)C1C(C(=O)O)C2(Cl)C(Cl)=C(Cl)C1(Cl)C2(Cl)Cl` (configuration not stated), the call in [1], in experiment [2], in experiment [3], in experiment [5], in experiment [6] and in experiment [7] was inactive. Further, in experiment [8], the compound was called inactive.
